# Results published in PubChem BioAssay (NCATS).
# Values joined by “and” are separate entries in the source; they are usually repeats but may differ in a detail not shown here. Identical values can stand only once. Results filed as inconclusive are left out. Active and inactive are the calls of the source. Unless noted, calls follow the shape of the full dose curve.
# How the values were obtained:
# [1] = qHTS drug screen for cell cycle checkpoint inhibitors in PARPi-resistant BRCA-mutant ovarian cancer cell lines. (AID 1963452); conditions: PEO1/OlaR viability, CellTiter-Glo luminescence, 96 h; for Z-AUC: stronger effect = lower value; also: potency is read from the fitted curve at half-maximal effect
# Outline: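 PEO1, PEO4 and PEO1/OlaR ovarian cancer cells, 600 per well, exposed 96 h at 37C to a dilution series. Viability read by CellTiter-Glo luminescence, normalized to DMSO and empty wells; activity summarized as Z-AUC.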
# [2] = Dual reporter qHTS for antagonist of Pregnane X Receptor (hPXR) against the NCATS DSHEA and TCM libraries: Fluorescence Readout (AID 1920061; active = well fitted curve in the direction sought with a large enough effect; also: 0% is about no effect); conditions: PXR dual reporter cells, antagonist mode; series mostly up to 40 µM
# Outline: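 Antagonist mode: rifampicin 2 uM final co-added with compounds to hPXR-LucHepG2 cells for 24 h at 37C. Viability by CellTiter-Fluor, Ex/Em 405/540 nm, 1 h; reporter by ONE-Glo luminescence.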
# [3] = measured here: PEO1 parental Z-AUC
SMILES,Z-AUC [1],"Z-AUC [1, 3]",Z-AUC ([1]; measured here: PEO4 Z-AUC),outcome [2],Potency [1]
CC(C)C[C@H](CO)Nc1nc(S[C@@H](C)c2ccccc2)nc2nc(N)sc12,-0.387 (inactive),-0.481,-0.0726,,
CCCCCCCCCC(=O)O,,,,inactive,
Cc1cn(CCN2CCN(c3ccccc3-c3cc(C#N)cc(C(=O)NCCCN4CCCC4)c3)CC2)c2ccccc12,-0.259 (inactive),-0.4,-0.379,,
COc1ccccc1C(=O)Nc1cc2c(cc1N1CCCC1)n(C)c(=O)n2C,-1.16 (inactive),-0.583,-0.727,,
COc1ccc(-n2c(SCCCN3C(=O)c4cccc5cccc(c45)C3=O)nnc2-c2ccncc2)cc1,0.836 (inactive),0.296,0.916,,
COc1cc2c(cc1OC(C)C)[C@H](c1ccc(Cl)cc1)N(c1ccc(N(C)CC3CCC(N4CCN(C)C(=O)C4)CC3)cc1)C(=O)C2 (some centres undefined),0.694 (inactive),0.366,0.545,,
COCC(=O)NC/C=C/c1ccc2ncnc(Nc3ccc(Oc4ccc(C)nc4)c(C)c3)c2c1,-0.178 (inactive),-0.29,-0.0701,,
C=C1[C@H]2CC[C@H](C(=O)O)[C@@]23CC[C@H](C3)C1(C)C,,,,inactive,
CCNC(=O)C#Cc1ccc2c(C(=Nc3ccc(CN(C)C)cc3)c3ccccc3)c(O)[nH]c2c1,,-2.66,-2.58,,535 nM (active)
COCCNCc1ccc(-c2cc3nccc(Oc4ccc(NC(=O)C5(C(=O)Nc6ccc(F)cc6)CC5)cc4F)c3s2)nc1,-0.956 (inactive),-0.642,-0.561,,
O=C(O)CC(O)(CC(=O)O)C(=O)O,,,,inactive,
CC(=O)C1=C(O)C=C2Oc3c(C(C)=O)c(O)c(C)c(O)c3[C@]2(C)C1=O,,,,inactive,
COc1ccc(CNc2nc(N(CCO)CCO)nc3c2ncn3C(C)C)cc1,-0.772 (inactive),-0.866,-0.51,,
CCn1nc(C2CCN(C(=O)CCO)CC2)nc1-c1cnc(N)c(-c2nnc(C(C)(C)C)o2)n1,0.285 (inactive),0.385,0.568,,
Cc1c(NC(=O)c2cc3c(s2)CCCC3)cccc1-c1cn(C)c(=O)c(Nc2ccc(C3C(=O)N(C)CCN3C)cc2)n1 (centres undefined),1.18 (inactive),0.426,0.277,,
Cc1cc(-c2nc3cc(F)ccc3s2)ccc1NC(=O)[C@@H](N)CCCCN,-0.88 (inactive),-1.06,-1.32,,
COc1ccc(-c2c(C)nn3c(NCCN4CCOCC4)cc(C)nc23)cc1OC,0.717 (inactive),0.787,0.395,,
CC[C@@H](C)Nc1cc(C(=O)NC2CC3CC[C@@H](C2)N3c2ccc(C(=O)C3CC3)cn2)c(C)cc1C(N)=O (some centres undefined),,-1.88,-1.25,,219 nM (active)
CN1CC[C@@H](c2c(O)cc(O)c3c(=O)cc(-c4ccc(C(F)(F)F)cc4Cl)oc23)[C@@H]1CO,-0.123 (inactive),0.298,0.604,,
C[C@H](Nc1ncnc2nc[nH]c12)c1cc2cccc(Cl)c2c(=O)n1-c1ccccc1,-0.68 (inactive) and -0.929 (inactive),0.702 and -0.975,0.729 and -0.588,,
Cc1[nH]c2ccccc2c1CCNCc1ccc(/C=C/C(=O)NO)cc1,,-1.48,-1.35,,77.6 nM (active)
O=C(Cc1cccc(OC(F)(F)F)c1)Nc1ccc(CCCCc2nnc(NC(=O)Cc3ccccn3)s2)nn1,-1.13 (inactive),-1.01,-1.03,,
CC(C)S(=O)(=O)c1ccc2nccc(Nc3ccc4scnc4c3)c2c1,-0.9 (inactive),-0.597,-0.874,,
Cc1ccc(C(=O)Nc2ccc(CN3CCN(C)CC3)c(C(F)(F)F)c2)cc1C#Cc1cnc2[nH]ncc2c1,-1.39 (inactive),-0.429,-0.168,,
Cc1c(F)ccc(C(=O)Nc2cc([N+](=O)[O-])ccc2N2CCN(C)CC2)c1Cl,0.532 (inactive),0.409,-0.0381,,
Cn1ncc(Cl)c1-c1cc(C(=O)N[C@H](CN)Cc2cccc(F)c2)sc1Cl,0.3 (inactive),0.0445,0.251,,
CC(C)(C)Sc1c(CC(C)(C)C(=O)O)n(Cc2ccc(Cl)cc2)c2ccc(OCc3ccc4ccccc4n3)cc12,1.37 (inactive),0.865,0.962,,
CCCOc1ccc(CCc2nc3cc(-c4c(C)noc4C)ccc3n2CCN2CCOCC2)cc1,-0.591 (inactive),-0.719,-0.728,,
CCn1c(=O)c(-c2ccc(-c3cncs3)cc2Cl)cc2cnc(Nc3ccc(N4CCN(C)CC4)cc3)nc21,-1.32 (inactive),-0.743,-0.961,,
